Results filed as inconclusive are left out. Activity calls are given as the source filed them. Unless noted, calls follow the shape of the dose curve; as a rule, active = well fitted curve in the direction sought with a large enough effect in the repeat runs; inconclusive = weak or mixed curves; inactive = no such curve, though single readings can be large; an effect the other way counts as inactive or inconclusive.
Tests used:
[1] = qHTS assay to identify small molecule phospholipidosis (PLD) inducers (AID 1259344; active = well fitted curve in the direction sought with a large enough effect; an effect the other way counts as inactive or inconclusive)
Summary of the method: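 HepG2 cells on collagen I, attached 4 h at 37 C, were co-treated with compound and LipidTOX Red dye for 24 h at 37 C, then fixed with paraformaldehyde plus Hoechst 33342 and imaged by high-content microscopy for phospholipid accumulation.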

[2] = qHTS assay to identify small molecule HDAC inhibitors (AID 1259364);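 also: wild-type HCT-116 cells with endogenous class I/II HDAC activity; top concentration of the series differs between compounds; nearly all actives have a fitted effect of over 45% in size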
Summary of the method: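 Read-out: luminescence of HDAC-Glo I/II reagent, 30 min RT, reflecting class I/II deacetylase activity in whole HCT-116 cells pre-exposed 2 h to DMSO-dissolved compounds.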

[3] = qHTS assay to identify small molecule HDAC inhibitors - cell viability counter screen (AID 1259365); also: series mostly up to about 92 µM; nearly all actives have a fitted effect of over 50% in size
Summary of the method: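 To flag cytotoxic hits, 1,500 wild-type HCT-116 cells per well, plated the day before, receive test compounds for 2hr at 37 C before CellTiter-Glo reagent and a luminescence read.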

[4] = qHTS assay to identify small molecule agonists of the sonic hedgehog signaling (Shh) pathway - cell viability counter screen (AID 1259366); also: nearly all actives have a fitted effect of over 50% in size
Summary of the method: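 Fluorescence from CellTiter-Fluor reports live cells in this counter screen. NIH/3T3-derived Gli1-Luc reporter cells receive test compounds for 24hr at 37C; reagent goes in at 23hr.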

[5] = qHTS assay to identify small molecule antagonists of the sonic hedgehog signaling (Shh) pathway - cell viability counter screen (AID 1259367); also: nearly all actives have a fitted effect of over 55% in size
Summary of the method: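 NIH/3T3-derived Gli1-Luc reporter cells (2,000 per well) rested 4 hr at 37 C, then received DMSO compounds plus conditioned medium. After 23 hr of treatment, CellTiter-Fluor was added for 1 hr at 37C and fluorescence read.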

[6] = qHTS assay to identify small molecule agonists of the sonic hedgehog signaling (Shh) pathway (AID 1259368; calls by dose curve;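 also: NIH/3T3-derived 3T3Gli1-Luc cells carrying a stable Gli1-driven firefly luciferase reporter; series mostly up to about 92 µM; nearly all actives have a fitted effect of over 15% in size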)
Summary of the method: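 A Gli1 transcriptional response element controlled firefly luciferase in 3T3Gli1-Luc cells. Compounds and a positive control were added 4 hr after plating, and cells were incubated a further 24 hr at 37 C before luminescence detection.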

[7] = qHTS assay to identify small molecule antagonists of the sonic hedgehog signaling (Shh) pathway (AID 1259369; calls by dose curve; also: nearly all actives have a fitted effect of over 45% in size; also: potency is read from the fitted curve at half-maximal effect)
Summary of the method: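 For antagonist detection, the reporter line received test compounds together with conditioned medium, incubated 24hr at 37 C, 5% CO2, then luminescence was recorded following 30min room-temperature luciferase reagent incubation.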

[8] = target: Estrogen receptor beta (Homo sapiens) (UniProt Q92731); assay: qHTS assay to identify small molecule agonists of the estrogen receptor beta (ER-beta) signaling pathway (AID 1259377; active = well fitted activation curve with a large enough effect in the signal ratio in the repeat runs, not every such curve was filed as active; the % refers to the signal ratio)
Sequence of Estrogen receptor beta (Homo sapiens) (Q92731 whole entry, looked up): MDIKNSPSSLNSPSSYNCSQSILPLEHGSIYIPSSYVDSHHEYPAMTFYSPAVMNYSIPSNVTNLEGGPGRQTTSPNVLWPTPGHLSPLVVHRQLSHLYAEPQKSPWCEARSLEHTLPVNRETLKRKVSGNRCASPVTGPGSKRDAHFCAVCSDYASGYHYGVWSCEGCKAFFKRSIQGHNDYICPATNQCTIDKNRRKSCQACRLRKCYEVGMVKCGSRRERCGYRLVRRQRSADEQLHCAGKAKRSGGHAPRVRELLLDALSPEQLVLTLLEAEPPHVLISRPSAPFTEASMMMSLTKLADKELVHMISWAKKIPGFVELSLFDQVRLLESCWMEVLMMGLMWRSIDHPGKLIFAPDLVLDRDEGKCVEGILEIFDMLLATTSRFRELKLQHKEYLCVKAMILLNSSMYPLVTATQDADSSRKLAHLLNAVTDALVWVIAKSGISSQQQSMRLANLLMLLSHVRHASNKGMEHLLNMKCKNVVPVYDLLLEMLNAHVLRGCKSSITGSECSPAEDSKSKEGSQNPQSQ
Summary of the method: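 Screening used GripTite ER-beta-UAS-bla cells held in 2% charcoal-stripped FBS medium. After overnight (16 hr) compound incubation at 37C, beta-lactamase activity was detected with a FRET substrate by fluorescence.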

[9] = target: Estrogen receptor beta (Homo sapiens) (UniProt Q92731); assay: qHTS assay to identify small molecule antagonists of the estrogen receptor beta (ER-beta) signaling pathway (AID 1259378; active = well fitted inhibition curve with a large enough effect in the signal ratio in the repeat runs, not every such curve was filed as active; the % refers to the signal ratio)
Summary of the method: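 ER-beta-UAS-bla HEK293T (GripTite) cells in 2% charcoal-stripped FBS medium were preincubated 6 hr at 37C, dosed with compound, then stimulated with 1 nM E2 (final) for 16 hr; beta-lactamase reporter read by B/G FRET fluorescence after 2 hr substrate loading.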

[10] = qHTS assay to identify small molecule agonists of the androgen receptor (AR) signaling pathway in the presence of an antagonist - cell viability counter screen (AID 1259379);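 also: MDA-kb2 human breast cancer cells carrying an MMTV luciferase reporter; series mostly up to about 92 µM; nearly all actives have a fitted effect of over 25% in size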
Summary of the method: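 Seed MDA-kb2 at 3,000 cells/well; incubate 5 hr, 37C, 0% CO2. Add nilutamide to 3.0uM final, then pin compounds at 15 concentrations. Incubate 16 hr. Add CellTiter-Fluor at 15 hr, read fluorescence after 1 hr.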

[11] = qHTS assay to identify small molecule agonists of the estrogen receptor beta (ER-beta) signaling pathway - cell viability counter screen (AID 1259380); also: nearly all actives have a fitted effect of over 30% in size
Summary of the method: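 CellTiter-Glo read, 30 min RT, same wells as bla assay; cells ER-beta-UAS-bla HEK293T; 16 hr compound, 37C; medium 2% charcoal-stripped FBS.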

[12] = qHTS assay to identify small molecule antagonists of the estrogen receptor beta (ER-beta) signaling pathway - cell viability counter screen (AID 1259382); also: series mostly up to about 92 µM; nearly all actives have a fitted effect of over 55% in size
Summary of the method: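 In this multiplexed counter screen, cells were seeded at 2,000 per well in medium with 2% charcoal-stripped FBS and incubated 6 hr before compound and 1nM final E2 were added. Sixteen hours later, ATP-based luminescence reported viability.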

[13] = target: Estrogen receptor (Homo sapiens) (UniProt P03372); assay: qHTS assay to identify small molecule agonists of the estrogen receptor alpha (ER-alpha) signaling pathway in the presence of an antagonist (AID 1259383; calls by dose curve; also: top concentration of the series differs between compounds; nearly all actives have a fitted effect of over 15% in size)
Sequence of Estrogen receptor (Homo sapiens) (P03372 whole entry, looked up): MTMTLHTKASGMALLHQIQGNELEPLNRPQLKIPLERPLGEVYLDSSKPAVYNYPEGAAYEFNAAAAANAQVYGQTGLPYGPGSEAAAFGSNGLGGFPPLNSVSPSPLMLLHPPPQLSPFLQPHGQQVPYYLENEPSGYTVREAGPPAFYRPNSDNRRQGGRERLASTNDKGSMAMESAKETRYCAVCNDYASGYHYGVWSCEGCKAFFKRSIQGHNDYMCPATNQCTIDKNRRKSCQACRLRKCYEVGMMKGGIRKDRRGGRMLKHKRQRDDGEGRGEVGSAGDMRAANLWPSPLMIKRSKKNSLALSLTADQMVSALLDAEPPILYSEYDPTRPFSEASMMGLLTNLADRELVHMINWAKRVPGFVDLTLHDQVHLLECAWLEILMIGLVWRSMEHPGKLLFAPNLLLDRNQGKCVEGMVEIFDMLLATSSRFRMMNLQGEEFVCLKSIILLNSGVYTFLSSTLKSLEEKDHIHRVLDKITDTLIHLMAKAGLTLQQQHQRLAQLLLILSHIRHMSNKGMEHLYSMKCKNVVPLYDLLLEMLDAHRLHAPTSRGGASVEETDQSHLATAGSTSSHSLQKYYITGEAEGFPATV
Summary of the method: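 Stably transfected VM7Luc4E2 reporter cells, kept 5 days in charcoal-stripped serum, received ICI-182,780 at 10.0nM final before compound addition. Following 22hr incubation at 37C and 5% CO2, luciferase signal was read by luminescence.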

[14] = target: Thyrotropin receptor (Homo sapiens) (UniProt P16473); assay: qHTS assay to identify small molecule antagonists of the thyroid stimulating hormone receptor (TSHR) signaling pathway (AID 1259385; calls by dose curve; also: nearly all actives have a fitted effect of over 20% in size)
Sequence of Thyrotropin receptor (Homo sapiens) (P16473 whole entry, looked up): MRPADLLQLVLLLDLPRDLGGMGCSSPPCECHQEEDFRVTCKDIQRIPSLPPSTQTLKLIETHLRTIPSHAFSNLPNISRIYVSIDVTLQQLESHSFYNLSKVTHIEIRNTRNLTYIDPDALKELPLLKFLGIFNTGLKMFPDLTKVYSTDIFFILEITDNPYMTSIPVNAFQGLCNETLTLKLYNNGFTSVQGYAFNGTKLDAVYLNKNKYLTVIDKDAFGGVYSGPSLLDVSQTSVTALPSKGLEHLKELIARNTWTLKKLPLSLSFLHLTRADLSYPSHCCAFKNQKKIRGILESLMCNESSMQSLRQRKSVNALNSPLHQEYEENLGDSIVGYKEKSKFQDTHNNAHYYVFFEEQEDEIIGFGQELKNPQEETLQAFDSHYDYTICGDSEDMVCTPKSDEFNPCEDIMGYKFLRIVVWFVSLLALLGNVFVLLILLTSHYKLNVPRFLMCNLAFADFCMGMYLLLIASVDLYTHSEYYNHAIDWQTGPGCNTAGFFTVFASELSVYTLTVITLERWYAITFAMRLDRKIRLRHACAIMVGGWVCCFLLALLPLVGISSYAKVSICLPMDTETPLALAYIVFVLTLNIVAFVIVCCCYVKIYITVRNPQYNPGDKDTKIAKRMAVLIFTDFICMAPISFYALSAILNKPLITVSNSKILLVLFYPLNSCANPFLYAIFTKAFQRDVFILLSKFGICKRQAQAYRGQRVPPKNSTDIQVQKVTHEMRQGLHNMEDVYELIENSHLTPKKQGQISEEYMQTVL
Summary of the method: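 TSHR-HEK293 cells were plated and held 18 h at 37C/5% CO2, then given compound plus Ro20-1724 and stimulated with TSH at 1.5 ng/mL final. After 30 min at room temperature, cAMP was detected with cAMP-d2/anti-cAMP-cryptate (1 h) by fluorescence.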

[15] = qHTS assay to identify small molecule agonists of the estrogen receptor alpha (ER-alpha) signaling pathway in the presence of an antagonist - cell viability counter screen (AID 1259386);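 also: series mostly up to about 92 µM; cells exposed to compounds for 22 h at 37 °C before the viability read; nearly all actives have a fitted effect of over 30% in size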
Summary of the method: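 Viability counter screen using VM7Luc4E2 (full-length ER-alpha, four ERE-luciferase). The cells were treated with compounds alongside ICI-182,780 10.0nM for 22hr, and live-cell protease fluorescence was quantified with CellTiter-Fluor.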

[16] = target: Progesterone receptor (Homo sapiens) (UniProt P06401); assay: qHTS assay to identify small molecule agonists of the progesterone receptor (PR) signaling pathway (AID 1346784; calls by dose curve; also: nearly all actives have a fitted effect of over 30% in size)
Sequence of Progesterone receptor (Homo sapiens) (P06401 whole entry, looked up): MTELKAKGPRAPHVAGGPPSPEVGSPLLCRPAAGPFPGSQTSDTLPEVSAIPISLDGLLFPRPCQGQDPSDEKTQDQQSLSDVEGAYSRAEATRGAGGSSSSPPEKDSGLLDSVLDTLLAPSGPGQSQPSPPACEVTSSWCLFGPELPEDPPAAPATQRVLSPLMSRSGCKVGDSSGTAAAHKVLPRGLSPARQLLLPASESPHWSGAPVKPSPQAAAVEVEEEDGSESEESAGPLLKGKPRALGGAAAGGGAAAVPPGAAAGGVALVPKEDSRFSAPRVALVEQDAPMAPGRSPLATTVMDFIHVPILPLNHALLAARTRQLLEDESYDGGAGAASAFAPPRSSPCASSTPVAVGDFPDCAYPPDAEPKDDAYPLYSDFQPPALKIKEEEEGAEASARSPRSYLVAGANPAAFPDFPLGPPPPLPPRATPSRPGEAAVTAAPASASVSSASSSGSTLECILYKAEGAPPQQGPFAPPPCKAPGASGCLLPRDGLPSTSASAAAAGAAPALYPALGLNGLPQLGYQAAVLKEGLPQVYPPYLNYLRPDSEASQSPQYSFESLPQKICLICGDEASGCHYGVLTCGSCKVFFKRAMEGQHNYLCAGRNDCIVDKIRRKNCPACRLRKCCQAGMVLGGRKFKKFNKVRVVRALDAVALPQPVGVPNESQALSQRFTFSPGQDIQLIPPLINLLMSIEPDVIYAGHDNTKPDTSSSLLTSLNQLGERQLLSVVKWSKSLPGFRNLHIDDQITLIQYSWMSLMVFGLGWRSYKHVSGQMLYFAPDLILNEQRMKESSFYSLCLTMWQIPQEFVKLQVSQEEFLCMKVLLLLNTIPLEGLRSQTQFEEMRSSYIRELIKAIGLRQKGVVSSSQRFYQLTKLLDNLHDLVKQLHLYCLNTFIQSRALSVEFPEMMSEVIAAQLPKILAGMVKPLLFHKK
Summary of the method: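 Seed PR-UAS-bla HEK 293T cells (2% charcoal-stripped FBS), incubate 6 hr at 37C; add compounds in DMSO, 16 hr at 37C; add LiveBLAzer B/G substrate, 2 hr RT; read fluorescence intensity.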

[17] = target: Progesterone receptor (Homo sapiens) (UniProt P06401); assay: qHTS assay to identify small molecule antagonists of the progesterone receptor (PR) signaling pathway (AID 1346795; active = well fitted inhibition curve with a large enough effect in the signal ratio in the repeat runs, not every such curve was filed as active; the % refers to the signal ratio)
Summary of the method: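 Screening used a GripTite HEK293T line with PR-responsive UAS-beta-lactamase. Cells were challenged with compound in the presence of 1 nM R5020 final for 16 hr at 37C; B/G FRET substrate, 2 hr room temperature, fluorescence.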

[18] = qHTS assay to identify small molecule antagonists of the progesterone receptor (PR) signaling pathway - cell viability counter screen (AID 1346798); also: series mostly up to about 92 µM; nearly all actives have a fitted effect of over 50% in size
Summary of the method: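 Measures cytotoxicity in parallel with the PR antagonist reporter read: HEK293T PR-UAS-bla cells get compound and R5020 for 16 hr, and remaining viable cells are quantified by CellTiter-Glo luminescence.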

[19] = qHTS assay to identify small molecule agonists or antagonists of the thyroid stimulating hormone receptor (TSHR) signaling pathway - wild type cell line counter screen (AID 1259384; calls by dose curve)
Summary of the method: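 Wild-type HEK293 cells were plated 18 h at 37 C/5% CO2, pin-dosed with compound plus Ro20-1724 medium, held 30 min at room temperature, then given cAMP-d2 and anti-cAMP-cryptate; fluorescence was read after 1 h. Fifteen concentrations, triplicate.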
% is scaled to controls: 0 for no effect and ±100 for the full control effect.

O=c1n(Cl)c(=O)n(Cl)c(=O)n1Cl
inactive: outcome [1] | Potency [2] | outcome [3] | Potency [4] | Potency [5] | outcome [6] | Potency [7] | Potency [8] | outcome [9] | outcome [10] | Potency [11] | Potency [12] | Potency [13] | Potency [14] | outcome [15] | outcome [16] | Potency [17] | Potency [18]

CN1C(=O)CN=C(c2ccccc2)c2cc(Cl)ccc21
active: Potency [7] 4.39 µM
inactive: outcome [1] | Potency [2] | outcome [3] | Potency [4] | Potency [5] | outcome [6] | outcome [10] | Potency [11] | Potency [12] | Potency [14] | outcome [15] | outcome [16] | Potency [18]

CC(C)(C)OOC(C)(C)C
inactive: Potency [2] | outcome [3] | Potency [4] | Potency [5] | outcome [6] | Potency [7] | Potency [8] | outcome [9] | outcome [10] | Potency [11] | Potency [12] | Potency [13] | outcome [19] | Potency [14] | outcome [15] | outcome [16] | Potency [17]

C#CCN(C)[C@H](C)Cc1ccccc1
inactive: outcome [1] | Potency [2] | outcome [3] | Potency [4] | Potency [5] | outcome [6] | Potency [7] | Potency [8] | outcome [9] | outcome [10] | Potency [11] | Potency [12] | Potency [13] | Potency [14] | outcome [15] | outcome [16] | Potency [17] | Potency [18]

Nc1ccccc1C(=O)O
inactive: outcome [1] | Potency [2] | Potency [4] | Potency [5] | outcome [6] | Potency [7] | Potency [8] | outcome [9] | outcome [10] | Potency [11] | Potency [12] | Potency [13] | Potency [14] | outcome [15] | outcome [16] | Potency [17] | Potency [18]

OCCN(CCO)CCO
inactive: PLD induction [1] 10.3% [at 7.66 µM] | Potency [2] | outcome [3] | Potency [4] | Potency [5] | outcome [6] | Potency [7] | outcome [10] | Potency [11] | Potency [12] | Potency [14] | outcome [15] | outcome [16] | Potency [17] | Potency [18]

CCOC(=O)c1ccccc1C(=O)OCC
inactive: outcome [1] | Potency [2] | Potency [4] | Potency [5] | outcome [6] | Potency [7] | outcome [10] | Potency [11] | Potency [12] | Potency [13] | outcome [19] | Potency [14] | outcome [15] | outcome [16] | Potency [17]

CC(C)=C[C@@H]1[C@@H](C(=O)OCc2coc(Cc3ccccc3)c2)C1(C)C
inactive: outcome [1] | Potency [2] | outcome [3] | Potency [4] | Potency [5] | outcome [6] | outcome [10] | Potency [11] | Potency [12] | Potency [13] | outcome [15] | outcome [16] | Potency [17]

COC(=O)NC(=S)Nc1ccccc1NC(=S)NC(=O)OC
inactive: Potency [2] | outcome [3] | Potency [4] | Potency [5] | outcome [6] | Potency [7] | Potency [8] | outcome [9] | outcome [10] | Potency [11] | Potency [12] | Potency [13] | outcome [19] | Potency [14] | outcome [15] | outcome [16] | Potency [17]
